The target in the assay is NADPH oxidase 5 (Homo sapiens) (UniProt Q96PH1). Nature of the assay: compounds shifting NOX5 Amplex Red fluorescence – cell-based, HEK293-NOX5, NOX inhibitor project, primary screen (AID 1161). Conditions: HEK293-NOX5, ionomycin, 45 min, higher = more signal.
Chain of NADPH oxidase 5 (Homo sapiens) (Q96PH1 whole entry, looked up): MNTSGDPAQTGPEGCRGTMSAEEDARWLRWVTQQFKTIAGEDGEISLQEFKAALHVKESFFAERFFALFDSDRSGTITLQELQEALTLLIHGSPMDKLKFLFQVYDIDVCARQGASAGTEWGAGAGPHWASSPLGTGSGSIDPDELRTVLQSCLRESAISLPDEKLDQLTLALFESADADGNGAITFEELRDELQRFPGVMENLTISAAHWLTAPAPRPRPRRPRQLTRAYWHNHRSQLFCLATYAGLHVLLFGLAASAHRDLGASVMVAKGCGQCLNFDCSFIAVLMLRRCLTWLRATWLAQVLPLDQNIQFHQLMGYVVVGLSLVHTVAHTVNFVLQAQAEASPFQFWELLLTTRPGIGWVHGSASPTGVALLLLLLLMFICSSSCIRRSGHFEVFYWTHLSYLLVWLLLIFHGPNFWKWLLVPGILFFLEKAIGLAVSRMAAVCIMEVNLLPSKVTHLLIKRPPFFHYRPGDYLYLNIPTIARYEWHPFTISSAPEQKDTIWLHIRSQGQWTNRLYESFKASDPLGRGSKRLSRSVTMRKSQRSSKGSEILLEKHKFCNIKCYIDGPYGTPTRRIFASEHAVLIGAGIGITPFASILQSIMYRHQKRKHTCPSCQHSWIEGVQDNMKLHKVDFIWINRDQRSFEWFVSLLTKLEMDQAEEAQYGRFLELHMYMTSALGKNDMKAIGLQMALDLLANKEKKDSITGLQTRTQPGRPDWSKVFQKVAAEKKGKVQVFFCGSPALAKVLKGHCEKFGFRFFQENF
As to `COC(=O)CC=C[C@@H](C)[C@@H](C=NOC(C)CN1CCCCc2nc(C)c(C)cc21)OC` (some centres not stated), the z-score was -1.52.

With `CCOC(=O)[C@H](CC(C)C)NC(=O)CCC1CC(OC(=O)NCc2ccc3c(c2)OCO3)CC2(CCCC(COC(=O)NCCc3ccc(Cl)cc3)O2)O1` (some centres not stated), the z-score was 0.301.

Consider `CC(CCN1CCc2nc(-c3ccccc3)c(-c3ccccc3)cc2C1)=NO[C@H](C)c1cn([C@H](CO)Cc2ccccc2)nn1`, for which the z-score was -1.75.

Regarding `CC(CCC(=O)OC[C@H]1O[C@H](C#Cc2ccccc2)C=C[C@@H]1Oc1ccc(C)cc1)=NO[C@H](C)c1cn([C@@H]2COC[C@H]2O)nn1`, the z-score is -3.36.

Turning to `CC(CCN1CCc2nc(-c3ccccc3)c(-c3ccccc3)cc2C1)=NOC(C)CN1CCCc2nc(C)c(C)cc21` (configuration not stated), the z-score was -3.15.

Turning to `CCC1=NOC(CCC2CC(OC(=O)NCc3cccc4c3OCO4)CC3(CCCC(COC(=O)NCCc4ccc(Cl)cc4)O3)O2)C1` (configuration not stated), the z-score is 0.984.

For the compound `CCOC(=O)CCN1C(=O)[C@H]2[C@@H]3C(=CC[C@H]2C1=O)C(=O)[C@H]1O[C@H]1[C@H]3O`, the z-score was 0.38.

As for `CON=C(C)CCC(=O)OC[C@H]1O[C@H](C#Cc2ccccc2)C=C[C@@H]1Oc1ccc(C)cc1`, the z-score is -0.0339.

Regarding `Cc1cc2c(nc1C)CCCCN2CC(O)CN1CCCc2nc(-c3ccc(Br)cc3)ccc21` (configuration not stated), the z-score is 0.616.

In the case of `COC(=O)[C@H](C)NC(=O)CCC1CC(OC(=O)NCc2cccc3ccccc23)CC2(CCCC(COC(=O)NCCc3ccccc3OC)O2)O1` (some centres not stated), the z-score is 0.512.

For the compound `CC#CCOCCC=C1c2ccccc2[C@@H](OC)[C@@H]1C`, the z-score came to 0.696.

Consider `CCO[C@H](c1cc(OC)cc([N+](=O)[O-])c1OC)[C@H](C)[C@@H](OC)[C@H](C)C=CCC(=O)OC`, for which the z-score is -1.11.

These data come from PubChem BioAssay.
